{"source": "PubChem BioAssay (NCI)", "note": "About 83,000 compounds went through this panel and 20% of them were active in at least one assay; those are over-represented in the sample as a whole.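 Single-concentration screen, 48 h exposure, 96-well plates. Endpoint: percent growth. Below 10 = active.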 Unmarked numbers belong to inactive results. The source made the active and inactive calls."}
{"test_system": "OVCAR-3 ovarian", "assay": "NCI-60 one-dose screen, 48 h (100 = growth as untreated, 0 = no growth, -100 = all killed)", "details": "10 µM unless noted"}
{"smiles": "CN(C)CCS(=O)(=O)Nc1cc(-c2ccc3ncnc(Nc4ccc(F)c(Cl)c4)c3c2)cnc1Cl", "growth": "-87% (active)"}
{"smiles": "C=C1C(=O)O[C@H]2[C@H]1CC/C(COC(=O)c1ccc(Cl)nc1)=C\\CC[C@@]1(C)O[C@@H]21", "growth": "-42.1% (active)"}
{"smiles": "C=CC(=O)NC(=O)Nc1ccccc1Cl", "growth": "68.7%"}
{"smiles": "Nc1nc(-c2cc3c(cc2Cl)NC(=O)/C3=C/c2ccc(Cl)cc2)cs1", "growth": "32.8%"}
{"smiles": "COc1cc2ncn3c(=O)c4c5c(sc4nc3c2cc1OC)CCCCC5", "growth": "98.4%"}
{"smiles": "CCn1cc(C(=O)O)c(=O)c2cc(F)c(N3CCN(CC(=O)Nc4ccc(C(C)=O)cc4)CC3)cc21", "growth": "111%"}
{"smiles": "CCNC(=O)Oc1ccc(/C(=C(/CC)Cc2ccccc2)c2ccc(OCCN3CCOCC3)cc2)cc1", "growth": "50.8%"}
{"smiles": "CCCCCCCCCCCCCCCCNc1ccccc1", "growth": "104%"}
{"smiles": "CC(/C=C/C=C(\\C)[C@H](O)[C@H](C)C(=O)O[C@H]1C[C@H](C)C=C2C=C[C@@]3(C)O[C@@H](O)CC(=O)[C@]3(C)[C@H]21)=C\\C=C\\C(=O)O", "growth": "2.71% (active)"}
{"smiles": "COc1ccc2c(c1)OC(N(C(C)=O)C(C)=O)=C(C#N)C2c1ccc(F)cc1", "note": "(centres undefined)", "growth": "11.9%"}
{"smiles": "N#Cc1c(N)nc(Cl)c(C#N)c1C(=O)c1ccccc1", "growth": "50.4%"}
{"smiles": "CCCCCCCC(=O)SCC/C=C/[C@@H]1CC(=O)NCc2nc(cs2)C2=N[C@@](C)(CS2)C(=O)N[C@@H](C(C)C)C(=O)N1", "growth": "-7.56% (active)"}
{"smiles": "COC(=O)c1ccc2c(c1)Oc1ccc(Cl)cc1-c1cc(C)nn1-2", "growth": "39%"}
{"smiles": "Nc1n[nH]c2cccc(C#Cc3cccc(NC(=O)c4cccc(C(F)(F)F)c4)c3)c12", "growth": "49.2%"}
{"smiles": "Cc1ccc(NC(=O)CN2CCOCC2)cc1Cl", "growth": "104%"}
{"smiles": "C=C1C(=O)O[C@H]2[C@H]1CC/C(COC(=O)c1ccc(C#N)cc1)=C\\CC[C@@]1(C)O[C@@H]21", "growth": "-10.7% (active)"}
{"smiles": "C=CC(C)(O)CCC1C(=C)CCC2C(C)(C)CCCC12C", "note": "(centres undefined)", "growth": "105%"}
{"smiles": "CCOC(=O)c1noc2c1CCc1cn(Cc3cc(OC)cc(OC)c3)cc1-2", "growth": "103%"}
{"smiles": "Nc1nc(Nc2ccc(OCc3cccc(F)c3)cc2)c2c(n1)[nH]c1ccc(O)cc12", "growth": "-86.4% (active)"}
{"smiles": "C#C[C@@]1(O)[C@@H](CO)O[C@@H](n2cc(Br)c3c(Cl)ccnc32)[C@@H]1O", "growth": "-9.54% (active)"}
{"smiles": "C=C1C(=O)O[C@H]2[C@H]1CC/C(CNC(=O)/C1=C/CC[C@@]3(C)O[C@H]3[C@H]3OC(=O)C(=C)[C@@H]3CC1)=C\\CC[C@@]1(C)O[C@@H]21", "growth": "85.1%"}
{"smiles": "COc1ccc(N)c(S)c1", "growth": "110%"}
{"smiles": "C=CC(=O)Nc1cccc(Nc2nc(Nc3ccc(OCCOC(F)F)cc3)ncc2F)c1", "growth": "48.4%"}
{"smiles": "O=C(c1ccccc1)[C@H]1[C@@H]2CCCN2[C@]2(C(=O)Nc3ccc(F)cc32)[C@]12C(=O)Nc1ccccc12", "growth": "83.7%"}
